Results: PubChem BioAssay (NCI)
About 83,000 compounds went through this panel and 20% of them were active in at least one assay; those are over-represented in the sample as a whole.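 Interpretation: 100, growth as untreated; towards 0, rising growth inhibition; 0, no net growth; 0 to -100, cell death. Compounds scoring below 10 were considered active.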 Calls of active or inactive are those of the source.

What was measured:
Test in all cases: NCI-60 one-dose screen, 48 h (100 = growth as untreated, 0 = no growth, -100 = all killed)
Settings in all cases: 10 µM unless noted
NCI-H23 lung = tested on: NCI-H23 lung
NCI-H226 lung = tested on: NCI-H226 lung
NCI-H322M lung = tested on: NCI-H322M lung
HOP-62 NSCLC = tested on: HOP-62 NSCLC
NCI-H460 lung = tested on: NCI-H460 lung
HOP-92 NSCLC = tested on: HOP-92 NSCLC
NCI-H522 lung = tested on: NCI-H522 lung
786-0 renal = tested on: 786-0 renal
COLO 205 colon = tested on: COLO 205 colon
A549/ATCC NSCLC = tested on: A549/ATCC NSCLC

Measured: growth

CN(C)c1ncnc2c1cnn2C
inactive: NCI-H23 lung 103% | NCI-H226 lung 98.9% | NCI-H322M lung 102% | HOP-62 NSCLC 95.8% | NCI-H460 lung 103% | HOP-92 NSCLC 89.2% | NCI-H522 lung 106% | 786-0 renal 99% | COLO 205 colon 107%

NC(CSSCC(N)C(=O)O)C(=O)O (stereo not drawn)
inactive: NCI-H23 lung 20.2% | NCI-H322M lung 36.6% | HOP-62 NSCLC 15.7% | NCI-H460 lung 42.5% | HOP-92 NSCLC 17.3% | A549/ATCC NSCLC 36.7%
active: NCI-H226 lung -9.33% | NCI-H522 lung -6.34% | COLO 205 colon -19.2%

COC1(OC)C2(Cl)C(Cl)=C(Cl)C1(Cl)C1COCC12 (stereo not drawn)
inactive: NCI-H23 lung 109% | NCI-H226 lung 93.6% | NCI-H322M lung 104% | HOP-62 NSCLC 96.5% | NCI-H460 lung 86.8% | HOP-92 NSCLC 105% | NCI-H522 lung 79.5% | 786-0 renal 104% | COLO 205 colon 113%

Cc1c(Cl)cccc1N=C=S
inactive: NCI-H23 lung 85% | NCI-H226 lung 101% | NCI-H322M lung 95.4% | HOP-62 NSCLC 88.5% | NCI-H460 lung 101% | HOP-92 NSCLC 69.6% | NCI-H522 lung 86.8% | 786-0 renal 101% | COLO 205 colon 117%

CS(=O)CC(=N\O)/C(CS(C)=O)=N\O (stereo not drawn)
inactive: NCI-H23 lung 106% | NCI-H226 lung 110% | NCI-H322M lung 98% | HOP-62 NSCLC 102% | NCI-H460 lung 111% | HOP-92 NSCLC 105% | NCI-H522 lung 96% | 786-0 renal 99.2% | COLO 205 colon 106%

Cc1ccc(N2C(=O)c3cccc4c(N)c(S(=O)(=O)O)cc(c34)C2=O)cc1
inactive: NCI-H23 lung 95.7% | NCI-H226 lung 89.7% | NCI-H322M lung 114% | HOP-62 NSCLC 107% | NCI-H460 lung 104% | HOP-92 NSCLC 86.1% | A549/ATCC NSCLC 104% | 786-0 renal 104% | COLO 205 colon 109%

CCC(=O)Oc1ccc2ccccc2c1
inactive: NCI-H23 lung 100% | NCI-H226 lung 90.2% | NCI-H322M lung 103% | HOP-62 NSCLC 81% | NCI-H460 lung 99.9% | HOP-92 NSCLC 86.1% | A549/ATCC NSCLC 99.4% | 786-0 renal 96.9% | COLO 205 colon 102%

c1cc(CNCCNCc2ccncc2)ccn1
inactive: NCI-H23 lung 112% | NCI-H226 lung 103% | NCI-H322M lung 97% | HOP-62 NSCLC 103% | NCI-H460 lung 116% | HOP-92 NSCLC 97.5% | 786-0 renal 104% | COLO 205 colon 113%

CC(=O)[C@@]1(O)CC[C@H]2[C@@H]3CC[C@@H]4CC(=O)CC[C@]4(C)[C@H]3[C@@H](O)C[C@@]21C
inactive: NCI-H23 lung 96.9% | NCI-H226 lung 95.9% | NCI-H322M lung 105% | HOP-62 NSCLC 74.2% | NCI-H460 lung 110% | HOP-92 NSCLC 84.3% | NCI-H522 lung 88.4% | 786-0 renal 99.2% | COLO 205 colon 95.3%

CC(=O)Nc1ncc(S(=O)(=O)c2ccc([N+](=O)[O-])cc2)s1
inactive: NCI-H23 lung 117% | NCI-H226 lung 105% | NCI-H322M lung 113% | HOP-62 NSCLC 93.2% | NCI-H460 lung 113% | HOP-92 NSCLC 110% | A549/ATCC NSCLC 103% | 786-0 renal 98% | COLO 205 colon 106%

OCC(O)COc1ccc(Cl)cc1Cl (stereo not drawn)
inactive: NCI-H23 lung 105% | NCI-H226 lung 106% | NCI-H322M lung 95.1% | HOP-62 NSCLC 88.4% | NCI-H460 lung 111% | HOP-92 NSCLC 130% | A549/ATCC NSCLC 72.6% | 786-0 renal 93.4% | COLO 205 colon 94%

CSCC[C@@H]1C(=O)N(C)[C@H](C(C)(C)C)N1C(=O)c1ccccc1
inactive: NCI-H23 lung 101% | NCI-H226 lung 102% | NCI-H322M lung 97.6% | HOP-62 NSCLC 103% | NCI-H460 lung 112% | HOP-92 NSCLC 108% | 786-0 renal 106% | COLO 205 colon 113%

NC(=O)OCCO
inactive: NCI-H23 lung 99.3% | NCI-H226 lung 99.5% | NCI-H322M lung 97% | HOP-62 NSCLC 105% | NCI-H460 lung 110% | HOP-92 NSCLC 102% | A549/ATCC NSCLC 99.7% | 786-0 renal 95% | COLO 205 colon 113%

NNC(=O)c1ccccc1N
inactive: NCI-H23 lung 101% | NCI-H226 lung 114% | NCI-H322M lung 118% | HOP-62 NSCLC 90.6% | NCI-H460 lung 118% | HOP-92 NSCLC 86.4% | A549/ATCC NSCLC 120% | 786-0 renal 96.9% | COLO 205 colon 133%

CN1C(=O)NC(c2ccc(Cl)cc2)(c2ccc(Cl)cc2)C1=O
inactive: NCI-H23 lung 98.2% | NCI-H226 lung 94.1% | NCI-H322M lung 119% | HOP-62 NSCLC 125% | NCI-H460 lung 111% | HOP-92 NSCLC 58.4% | A549/ATCC NSCLC 115% | 786-0 renal 106% | COLO 205 colon 122%

Cc1ccccc1NC(=O)Oc1ccc(Cl)cc1C(=O)c1ccccc1
inactive: NCI-H23 lung 95.1% | NCI-H226 lung 92.5% | NCI-H322M lung 99.1% | HOP-62 NSCLC 88.1% | NCI-H460 lung 104% | HOP-92 NSCLC 83.9% | A549/ATCC NSCLC 91% | 786-0 renal 102% | COLO 205 colon 109%

COc1ccc(Br)c(C=O)c1
inactive: NCI-H23 lung 91.4% | NCI-H226 lung 84.5% | NCI-H322M lung 89.8% | HOP-62 NSCLC 67.4% | NCI-H460 lung 101% | HOP-92 NSCLC 68.8% | A549/ATCC NSCLC 92.6% | 786-0 renal 69.3% | COLO 205 colon 102%

CC(=O)c1cccs1
inactive: NCI-H23 lung 93.8% | NCI-H226 lung 98.8% | NCI-H322M lung 97.7% | HOP-62 NSCLC 83.8% | NCI-H460 lung 104% | HOP-92 NSCLC 90.8% | A549/ATCC NSCLC 92% | 786-0 renal 95.1% | COLO 205 colon 116%

NS(=O)(=O)c1cc(=O)[nH]c(=O)[nH]1
inactive: NCI-H23 lung 114% | NCI-H226 lung 109% | NCI-H322M lung 93.7% | HOP-62 NSCLC 107% | NCI-H460 lung 111% | HOP-92 NSCLC 172% | A549/ATCC NSCLC 115% | 786-0 renal 105% | COLO 205 colon 117%

Cc1ccc([N+](=O)[O-])c(C)n1
inactive: NCI-H23 lung 108% | NCI-H226 lung 106% | NCI-H322M lung 101% | HOP-62 NSCLC 106% | NCI-H460 lung 112% | HOP-92 NSCLC 84.2% | A549/ATCC NSCLC 105% | 786-0 renal 114% | COLO 205 colon 111%

O=C(O)CCCCCNC(=O)OCc1ccccc1
inactive: NCI-H23 lung 102% | NCI-H226 lung 105% | NCI-H322M lung 95.1% | HOP-62 NSCLC 101% | NCI-H460 lung 101% | HOP-92 NSCLC 92.3% | NCI-H522 lung 107% | 786-0 renal 102% | COLO 205 colon 99%

COc1cc(N)c2ncccc2c1Cl
inactive: NCI-H23 lung 104% | NCI-H226 lung 96% | NCI-H322M lung 97.9% | HOP-62 NSCLC 102% | NCI-H460 lung 109% | HOP-92 NSCLC 101% | A549/ATCC NSCLC 103% | 786-0 renal 95% | COLO 205 colon 116%

S=CN1CCCCC1
inactive: NCI-H23 lung 105% | NCI-H226 lung 98.1% | NCI-H322M lung 102% | HOP-62 NSCLC 108% | NCI-H460 lung 109% | HOP-92 NSCLC 103% | A549/ATCC NSCLC 91.8% | 786-0 renal 102% | COLO 205 colon 121%

NC(CCl)=NCC12CC3CC(CC(C3)C1)C2
inactive: NCI-H322M lung 20.1%
active: NCI-H23 lung -7.12% | NCI-H226 lung -0.0494% | HOP-62 NSCLC -66.1% | NCI-H460 lung -57.6% | HOP-92 NSCLC -37.6% | A549/ATCC NSCLC -47.1% | 786-0 renal -80.2% | COLO 205 colon -96%

O=C(c1ccccc1O)N1CCCC1
inactive: NCI-H23 lung 99.3% | NCI-H226 lung 94.5% | NCI-H322M lung 101% | HOP-62 NSCLC 89.7% | NCI-H460 lung 105% | HOP-92 NSCLC 94.5% | A549/ATCC NSCLC 74.9% | 786-0 renal 95.9% | COLO 205 colon 103%

CC(CCC#N)(CCC#N)C(=O)c1ccccc1
inactive: NCI-H23 lung 109% | NCI-H226 lung 107% | NCI-H322M lung 112% | HOP-62 NSCLC 107% | NCI-H460 lung 104% | HOP-92 NSCLC 61% | NCI-H522 lung 88.1% | 786-0 renal 110% | COLO 205 colon 117%

CCOS(=O)(=O)c1ccc([N+](=O)[O-])cc1
inactive: NCI-H23 lung 101% | NCI-H226 lung 101% | NCI-H322M lung 102% | HOP-62 NSCLC 100% | NCI-H460 lung 107% | HOP-92 NSCLC 99.4% | A549/ATCC NSCLC 86.1% | 786-0 renal 107% | COLO 205 colon 109%

CCC(=O)Oc1c(C)cc(O)c2ccccc12
inactive: NCI-H23 lung 83.5% | NCI-H226 lung 86.8% | NCI-H322M lung 87.4% | HOP-62 NSCLC 79.5% | NCI-H460 lung 95.6% | HOP-92 NSCLC 79.5% | A549/ATCC NSCLC 93.4% | 786-0 renal 84.7% | COLO 205 colon 110%

Nc1ncc([N+](=O)[O-])cn1
inactive: NCI-H23 lung 102% | NCI-H226 lung 103% | NCI-H322M lung 95% | HOP-62 NSCLC 103% | NCI-H460 lung 111% | HOP-92 NSCLC 93.7% | A549/ATCC NSCLC 90.1% | 786-0 renal 105% | COLO 205 colon 119%

O=S1(=O)c2ccccc2Oc2ccccc21
inactive: NCI-H23 lung 104% | NCI-H226 lung 100% | NCI-H322M lung 101% | HOP-62 NSCLC 93.4% | NCI-H460 lung 99% | HOP-92 NSCLC 90.4% | A549/ATCC NSCLC 95.4% | 786-0 renal 99.9% | COLO 205 colon 109%
